Data published in PubChem BioAssay AID720518 (National Center for Advancing Translational Sciences (NCATS), 2013).
Results filed as inconclusive are left out. Calls of active or inactive are those of the source. Calls follow the shape of the full dose curve.

Assay: qHTS for Inhibitors of Cell Surface uPA Generation: Wild-type Protective Antigen (WT-PrAg) Counterscreen for Cherry-picked Compounds; also: 0% is about no effect
Settings: cells, WT protective antigen toxicity counterscreen; series mostly up to 115 µM; activity (protection): at the top concentration

SMILES	activity (protection)
CC(Sc1nnc2ccccn12)C(=O)NCc1ccc2c(c1)OCO2 (stereo not given)	0.198% (inactive)
COc1cccc2c1Oc1ncccc1N(C(=O)CCC(=O)NCc1ccc(C)cc1)C2	-0.223% (inactive)
O=C(NCc1ccccn1)C1CCN(C(=O)c2cc3sccc3n2Cc2ccc(F)cc2)CC1	-1.98% (inactive)
Cc1ccc(N2C(=O)c3ccccc3C2(O)c2ccccc2)cc1 (stereo not given)	-0.943% (inactive)
COc1cc(F)ccc1S(=O)(=O)n1c(C)nc2ccccc21	3.9% (inactive)
Cn1c(C2CCCCC2)nc2cc(N)ccc21	-1.75% (inactive)
COC(=O)C1=C(c2cccc(OC)c2OC)C[C@@H]2CC[C@H]1N2C(=O)NC1CC1	-0.417% (inactive)
COc1ccccc1CCNC(=O)C(=O)NCC1OCCN1S(=O)(=O)c1ccc(OC)c(OC)c1 (stereo not given)	-0.951% (inactive)
COc1ccc(OC)c(N2C(=O)CC(Cc3cc(C)cc(C)c3)C2=O)c1 (stereo not given)	-0.552% (inactive)
Cc1ccc(CC2CC(=O)N(c3cc(C)ccc3C)C2=O)cc1 (stereo not given)	2.84% (inactive)
CN(C)c1ccc(S(=O)(=O)N2CCC(Cc3ccccc3)CC2)cn1	-0.825% (inactive)
CCOC(=O)Cn1c(=O)cc(C)c2cccc(C)c21	5.3% (inactive)
Cc1cc(=O)[nH]c2c(C)cc(S(=O)(=O)Nc3ccc(O)cc3)cc12	-1.13% (inactive)
Cc1ccc(NC(=O)C(C)S)cc1 (stereo not given)	-2.35% (inactive)
CCOc1ccc(Cl)cc1/C=N/NC(=O)c1ccccc1	-0.125% (inactive)
CCOc1ccc(CCNC(=O)Cc2ccc(NC3=NC4CS(=O)(=O)CC4S3)cc2)cc1OCC (stereo not given)	2.98% (inactive)
CCOc1ccc(NS(=O)(=O)c2ccc(C(=O)N3CCC3)cc2)cc1	-0.678% (inactive)
O=C(CCCC(=O)N(c1cccc(F)c1)C(C(=O)NC1CCCC1)c1ccc(O)cc1)Nc1ccccn1 (stereo not given)	-1.3% (inactive)
CC(C)c1ccc(SCc2noc(C(=O)NCC3CCCO3)c2C(=O)O)cc1 (stereo not given)	0.0703% (inactive)
COCCOc1ccc(C(F)(F)F)cc1NC(=O)COC(=O)Cc1c[nH]c2ccccc12	-0.946% (inactive)

SMILES	activity (protection)
O=C(NC1CCCC1)c1nc2c(nnn2Cc2ccccc2Cl)c(=O)[nH]1	-1.28% (inactive)
CC(=O)n1cc(/C=N/NC(=O)c2ccc([N+](=O)[O-])cc2)c2ccccc21	-1.78% (inactive)
CCOc1ccc(N(CC(=O)Nc2ccc(CC)cc2)S(=O)(=O)c2c(C)[nH]c(=O)[nH]c2=O)cc1	-0.814% (inactive)
N#C/C(N=Nc1ccccc1O)=N\Nc1ccccc1O	8.66% (inactive)
CCCCn1c(=NC(=O)c2ccco2)c(C(=O)OCC)cc2c(=O)n3cccc(C)c3nc21	0.971% (inactive)
COCCN1C(=O)C(=O)/C(=C(/O)c2ccc(S(=O)(=O)N3CCOCC3)cc2)C1c1cccc([N+](=O)[O-])c1 (stereo not given)	-1.23% (inactive)
O=C(N/N=C/c1cccnc1)c1ccccc1[N+](=O)[O-]	-1.19% (inactive)
CCC(CC)Nc1ccc(C(CC(N)=O)NC(=O)Cc2ccc(Br)cc2)cc1[N+](=O)[O-] (stereo not given)	-2.11% (inactive)
CCOC(=O)CN1C(=O)N[C@@H](c2ccco2)C(C(=O)OC)=C1C	-1.93% (inactive)
C[N+](C)(C)CCOC(=O)CBr	-0.69% (inactive)
COc1ccc(CC(=O)NNS(=O)(=O)c2ccccc2[N+](=O)[O-])cc1OC	-0.806% (inactive)
CC(/C=C1\SC(=S)N(CCCC(=O)Nc2ccc(C(=O)O)cc2)C1=O)=C\c1ccccc1	-1.6% (inactive)
COCCN(C(=O)c1ccc(OC2CCN(S(=O)(=O)N(C)C)CC2)cc1)C(C)C	0.247% (inactive)
COC(=O)[C@]1(Cc2ccccc2)N[C@H](CN(C)C(=O)c2ccccc2)[C@@H]2C(=O)N(Cc3ccccc3)C(=O)[C@@H]21	1.64% (inactive)
Cc1cccn2c(CNCC(C)Oc3cccnc3)c(C(=O)N3CCOCC3)nc12 (stereo not given)	-1.09% (inactive)
CC(C)CNC(=O)COC(=O)CCC(=O)c1cccs1	-0.0024% (inactive)
CCCCNc1c(-c2ccc(-c3cccc(Cl)c3)cc2)nc2ccccn12	-2.18% (inactive)
CC1CCCN(S(=O)(=O)c2cccc([N+](=O)[O-])c2)C1 (stereo not given)	0.828% (inactive)
Cc1nn(-c2ccc(F)cc2)c(C)c1NS(=O)(=O)c1ccc(Cl)cc1	-1.36% (inactive)
COc1cc(CCC(=O)OCC(=O)NCc2ccccc2)cc(OC)c1OC	0.75% (inactive)
